Most compounds without a hit are left out; they make up all but 2.1% or so of the library.
Abeta yeast res: qHTS for compounds that reverse cellular toxicity of Amyloid beta (A-beta) peptide in yeast: Primary Screen; Potency, µM (titrated, usually from 46.1 µM), usual class: activators; 410,000 tested, 0.063% active; yeast expressing A-beta42, growth rescue, OD600, 48 h; response scale: 0% DMSO, 100% iron-clioquinol control; AID 1347071, 2019; note: nearly all actives have a fitted effect of over 55% in size
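Growth rescue measured by 600 nm absorbance after 48 h yeast culture at 30 C with compound. Values normalized between DMSO and an equimolar ferric chloride plus clioquinol control.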
aSyn yeast inh: qHTS of alpha-syn Inhibitors; Yeast expressing alpha-synuclein, growth rescue, BacTiter-Glo, 24 h; Potency, µM (doses to about 46.1 µM), for the others: top-dose growth rescue (activation), actives largely listed as activators; 370,000 tested, 0.14% active; note: % of control where 0% means no effect; nearly all actives have a fitted effect of over 65% in size
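Rescue of yeast growth: cells expressing toxic alpha-synuclein, induced in galactose at OD600 0.02, incubated with compound 24 h at 30 C. ATP luminescence quantified growth; inhibitors of toxicity appear as activators.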
TDP43 rescue: qHTS of TDP-43 Inhibitors; Potency, µM (titrated, usually from 46.1 µM), for the others: top-dose growth rescue (activation), hits mostly activators; 410,000 tested, 1.8% active; TDP-43 expressing yeast growth rescue, BacTiter-Glo, 24 h; note: % of control where 0% means no effect; nearly all actives have a fitted effect of over 50% in size
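Yeast cells expressing TDP-43 under galactose induction are exposed to compounds for 24 hr at 30 deg C. BacTiter-Glo luminescence measures growth, so protective compounds score as activators.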
FUS suppressor: qHTS for Suppressors of FUS Proteinopathy: Primary screen using FUS-linked yeast assay. Potency, µM (series often up to 76.6 µM), most hits filed as activators. 390,000 tested, 0.24% active. AID 1347120, 2019. S. cerevisiae FUS-expressing, growth rescue, OD600, 24 h;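 note: plate controls were DMSO vehicle for no effect and reference control for full effect; nearly all actives have a fitted effect of over 55% in size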
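Galactose (2%) drives FUS expression in yeast precultured in raffinose; seeding density OD 0.005. Test compounds incubated 24hr at 30C and 99% humidity before absorbance at 600 nm was measured.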
* = called active by the depositor; i = inactive; u = inconclusive; x = no result shown; [ ] = another dose, or the depositor's remark. Calls come from the whole dose curve; as a rule, active = well fitted curve in the direction sought with a large enough effect; inconclusive = small, poorly fitted or top-dose-only effect, or another doubt; inactive = no such curve, though single readings can be large; an effect the other way counts as inactive or inconclusive. Potency is the fitted concentration of half-maximal effect.

SMILES	Abeta yeast res	aSyn yeast inh	TDP43 rescue	FUS suppressor
Cc1ccccc1NCc1cccn1-c1nnc(N2CCOCC2)s1	i	12.6µM*	-1.9%	i
CCn1nc(C(=O)Nc2ccccc2C)c(Cl)c1Cl	i	-7.7%	29.0%	i
CC(C)c1cc(-c2cc(C(=O)NCc3ccccc3)on2)nc(NCC2CC2)n1	i	u	15.8µM*	i
COc1nc(NC23CC4CC(CC(C4)C2)C3)nc(OC)n1	i	12.5%	14.1µM*	i
COc1ccc(CN(C)CC#Cc2ccccc2)c(OC)c1	x	x	x	i
Cc1cc(OCc2cc(C(=O)N(C)C(C)c3ccccn3)no2)cc(C)c1Cl (configuration not stated)	u	2.1%	22.4µM*	u
CCc1ccc(C(=O)COC(=O)C(Cc2c[nH]c3ccccc23)NC(=O)c2ccc(CC)cc2)cc1 (configuration not stated)	i	x	1.4%	i
COC(=O)c1c(NC(=O)CCCOc2ccc(C(C)(C)C)cc2)sc2c1C(C(=O)OC)CC2 (configuration not stated)	i	22.9%	26.4%	i
CCC(=O)Nc1ccc(NCc2ccc(-c3ccccc3)cc2)cc1	i	0.2%	12.6µM*	i
Cc1ccccc1OCCn1cc(C=O)c2ccccc21	i	4.2%	u	i
S=c1[nH]nc(Cc2ccc(Br)cc2)n1/N=C/c1ccc(Cl)cc1	u	-14.2%	8.91µM*	i
CCCCOc1cccc(C2(C(=O)O)CCCC2)c1	i[9.22 µM]	9.7%	20µM*	i
CCc1nn(CC(=O)NCCc2ccc(OC)cc2OC)c(=O)c2cc3c(OC)cccc3n12	i	x	10.0%	i
O=C(NNc1nc2ccc(Cl)cc2s1)c1cc(-c2cccs2)nc2ccccc12	u	u	4.47µM*	i
O=C(O)c1ccc2c(c1)C(=O)N(CCC1=CCCCC1)C2=O	i	5.0%	15.7%	i
Cc1nc(-c2ccccn2)nc(SCC(=O)N2CCOCC2)c1Cl	i	-1.2%	13.5%	i
CCCCCCCCn1cc(C(C)=O)c(=O)[nH]c1=O	i	6.0%	12.6µM*	i
Cc1cc(C)cc(-n2ccnc(NCc3ccc(F)cc3)c2=O)c1	i	x	u	i
COc1ccc2nc(NC(C)=O)sc2c1	i	-6.0%	21.5%	i
O=C(/C=C/c1cccc([N+](=O)[O-])c1)NCc1ccccc1	i	-6.3%	-7.2%	i
Cc1ccc(S(=O)(=O)c2cn(CC(=O)Nc3ccc4c(c3)OCO4)c3ccccc3c2=O)cc1C	i	x	-4.2%	u
COc1ccc(Nc2nnc(SCC(=O)/C=C3/N(C)c4ccccc4C3(C)C)s2)cc1	i	14.1%	11.2µM*	x
Cc1cc(Nc2ccc(C(C)C)cc2)nc(-n2nc(C)cc2C)n1	i	x	20µM*	u
O=C1c2ccccc2C(=O)N1CC1CO1 (configuration not stated)	i	-7.9%	-19.9%	i
COc1ccc(NC(=O)c2ccco2)cc1NC(=O)COc1ccc(Cl)c(C)c1	i	x	u	i
SMILES	Abeta yeast res	aSyn yeast inh	TDP43 rescue	FUS suppressor
CCSc1ncc(Cl)c(C(=O)N2CCN(c3ccccc3OC)CC2)n1	i	x	35.5µM*	i
CC(C)c1ccc(NC(=O)c2ccc(F)c(S(=O)(=O)N3CCCC3)c2)cc1	i	x	-15.3%	i
O=[N+]([O-])c1ccc(OCc2cnc(Cl)s2)c([N+](=O)[O-])c1	i	3.0%	11.2µM*	i
O=C(CCNS(=O)(=O)c1ccc(Br)s1)N1CCN(c2ccccc2)CC1	i	u	17.8µM*	i
Cc1cc(C=Nc2ccc(/C=C/c3ccnc4ccccc34)cc2)ccc1N(C)C	x	2.7%	x	x
CCN1CCN(C(=O)/C=C/c2ccc(C)o2)CC1	i	-1.4%	10.9%	x
Cc1cc(C(F)(F)F)n(-c2nc(C(=O)Nc3cccnc3)cs2)n1	i	9.4%	22.4µM*	i
COCC#Cc1ccc(CC[C@H]2O[C@H]3CC[C@@H](CO)O[C@H]3C[C@H]2n2cc(C(C)(C)O)nn2)cc1	x	x	x	i
COc1ccccc1C1c2c(ncn(-c3ccccc3)c2=N)Oc2ccc3ccccc3c21 (configuration not stated)	x	x	x	i
CCCCCCC[n+]1c(/C=C/c2ccc(N(C)C)cc2)sc2ccccc21	x	-89.0%	x	x
O=C1N2CCc3ccccc3C2CS(=O)(=O)N1Cc1ccc(F)cc1 (configuration not stated)	x	x	x	i
C#CCOc1c(Br)cc(/C=C2/C(=O)ON=C2C)cc1OCC	u	3.5%	15.8µM*	i
CC(=O)NC(Cc1ccc([N+](=O)[O-])cc1)C(=O)NCC(N)C(=O)c1ccccc1 (configuration not stated)	x	-6.5%	x	x
CCCCOc1ccc(CNC(=O)c2cccc(NC(=O)N3CCSc4ncccc43)c2)cc1	i	x	9.9%	i
Cc1c(C(=O)N2CCOCC2)oc2c1-c1nn(CC(=O)NCc3ccccc3)cc1CC2	i	x	0.0%	i
O=C(C1CCCN1S(=O)(=O)c1ccc(Cl)s1)N1CCc2ccccc2C1 (configuration not stated)	x	x	x	i
CCOc1ccc(NC(=O)Cn2nc(-c3ccncc3)ccc2=O)cc1	i	x	15.3%	i
COc1cc(OC)c(OC)cc1CNCCCSc1nnnn1C	i	x	u	i
Oc1c(Br)cc(Br)cc1CNc1cnc2ccccc2c1	i	15.3%	20µM*	i
O=C(CC(O)CCc1ccccc1)c1ccc(O)cc1 (configuration not stated)	u	-0.6%	10µM*	i
O=C(Nc1cc(C(F)(F)F)ccc1N1CCCC1)c1ccc2c(c1)OCO2	i	-16.5%	17.8µM*	i
Fc1cccc(Cc2c(-c3ccco3)nc3c(Cl)cc(C(F)(F)F)cn23)c1	i	12.0%	12.6µM*	i
COc1ccc(/C(O)=C/C(=O)C(=O)NNC(=O)C(O)(c2ccccc2)c2ccccc2)cc1	i	7.5%	2.0%	28.2µM*
S=C(NCc1ccccc1)C(=S)NCc1ccccc1	8.91µM*	-31.2%	18.8%	i
CCCCCOc1ccc(Cn2c(=O)oc3ccc(C)cc32)cc1OC	i	-1.6%	1.6%	i
Cc1nn(-c2ccccc2)c2c1N(CCCC(=O)NCc1ccc(OC(C)C)cc1)C(=O)CS2	i	x	28.2µM*	i
O=C(NNC(=O)c1csc(-c2cccs2)n1)c1ccc(Cl)cc1	i	16.5%	22.4µM*	i
CCCCCOC(=O)Cc1c(O)c2ccccc2n(C)c1=O	i	12.8%	11.2µM*	i
CCn1c(SC/C=C/c2ccccc2)nnc1-c1cccs1	i	5.0%	6.8%	i
Cc1ccccc1OCc1nc(-c2cccnc2)no1	i	11.4%	11.2µM*	i

Screens (PubChem)
